ChEMBL document CHEMBL2218924, “A broad activity screen in support of a chemogenomic map for kinase signalling research and drug discovery” (Biochem J, 2013)

Assays:
[1] = target: T1, Serine/threonine-protein kinase TBK1 (Homo sapiens) (UniProt Q9UHD2); conditions: at 10 µM
T1 sequence (whole entry): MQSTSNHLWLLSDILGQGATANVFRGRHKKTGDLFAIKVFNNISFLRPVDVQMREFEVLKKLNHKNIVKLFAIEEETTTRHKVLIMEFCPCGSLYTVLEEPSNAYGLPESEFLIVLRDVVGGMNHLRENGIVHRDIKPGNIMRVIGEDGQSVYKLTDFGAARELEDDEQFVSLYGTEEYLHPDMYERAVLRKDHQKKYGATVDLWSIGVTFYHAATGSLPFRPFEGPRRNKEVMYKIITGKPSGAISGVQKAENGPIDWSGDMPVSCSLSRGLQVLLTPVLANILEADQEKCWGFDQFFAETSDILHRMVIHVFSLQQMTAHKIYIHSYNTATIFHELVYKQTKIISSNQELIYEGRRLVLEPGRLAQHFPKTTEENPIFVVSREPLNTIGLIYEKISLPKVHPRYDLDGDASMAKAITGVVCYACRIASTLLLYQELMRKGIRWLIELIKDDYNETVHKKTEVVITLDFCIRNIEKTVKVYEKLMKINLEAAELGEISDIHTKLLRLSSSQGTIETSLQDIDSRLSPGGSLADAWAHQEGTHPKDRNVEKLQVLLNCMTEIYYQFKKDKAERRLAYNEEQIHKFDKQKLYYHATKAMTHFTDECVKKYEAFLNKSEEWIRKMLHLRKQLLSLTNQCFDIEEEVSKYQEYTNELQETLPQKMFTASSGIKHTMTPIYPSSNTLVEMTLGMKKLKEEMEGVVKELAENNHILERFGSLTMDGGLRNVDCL

[2] = target: T2, TGF-beta receptor type-1 (Homo sapiens) (UniProt P36897); conditions: at 1 µM
T2 sequence (whole entry): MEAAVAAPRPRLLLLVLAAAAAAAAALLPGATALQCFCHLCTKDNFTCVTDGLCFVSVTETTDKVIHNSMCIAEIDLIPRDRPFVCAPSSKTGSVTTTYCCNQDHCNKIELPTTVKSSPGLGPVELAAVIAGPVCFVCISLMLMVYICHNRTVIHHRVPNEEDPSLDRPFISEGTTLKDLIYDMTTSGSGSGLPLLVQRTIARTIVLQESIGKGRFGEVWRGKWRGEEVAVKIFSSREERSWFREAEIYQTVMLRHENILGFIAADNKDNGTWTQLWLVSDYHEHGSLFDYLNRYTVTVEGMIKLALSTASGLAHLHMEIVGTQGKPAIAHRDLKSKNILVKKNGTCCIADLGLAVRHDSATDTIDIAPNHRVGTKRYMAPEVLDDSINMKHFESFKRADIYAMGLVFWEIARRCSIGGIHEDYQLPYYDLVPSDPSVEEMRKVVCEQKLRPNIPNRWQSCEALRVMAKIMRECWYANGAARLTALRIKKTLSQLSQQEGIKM

[3] = target: T2, TGF-beta receptor type-1 (Homo sapiens); conditions: at 10 µM
[4] = target: Insulin-like growth factor 1 receptor (Homo sapiens) (UniProt P08069); conditions: at 1 µM
[5] = target: Insulin-like growth factor 1 receptor (Homo sapiens) (UniProt P08069); conditions: at 10 µM
[6] = target: T3, Inhibitor of nuclear factor kappa-B kinase subunit alpha (Homo sapiens) (UniProt O15111); conditions: at 1 µM
T3 sequence (whole entry): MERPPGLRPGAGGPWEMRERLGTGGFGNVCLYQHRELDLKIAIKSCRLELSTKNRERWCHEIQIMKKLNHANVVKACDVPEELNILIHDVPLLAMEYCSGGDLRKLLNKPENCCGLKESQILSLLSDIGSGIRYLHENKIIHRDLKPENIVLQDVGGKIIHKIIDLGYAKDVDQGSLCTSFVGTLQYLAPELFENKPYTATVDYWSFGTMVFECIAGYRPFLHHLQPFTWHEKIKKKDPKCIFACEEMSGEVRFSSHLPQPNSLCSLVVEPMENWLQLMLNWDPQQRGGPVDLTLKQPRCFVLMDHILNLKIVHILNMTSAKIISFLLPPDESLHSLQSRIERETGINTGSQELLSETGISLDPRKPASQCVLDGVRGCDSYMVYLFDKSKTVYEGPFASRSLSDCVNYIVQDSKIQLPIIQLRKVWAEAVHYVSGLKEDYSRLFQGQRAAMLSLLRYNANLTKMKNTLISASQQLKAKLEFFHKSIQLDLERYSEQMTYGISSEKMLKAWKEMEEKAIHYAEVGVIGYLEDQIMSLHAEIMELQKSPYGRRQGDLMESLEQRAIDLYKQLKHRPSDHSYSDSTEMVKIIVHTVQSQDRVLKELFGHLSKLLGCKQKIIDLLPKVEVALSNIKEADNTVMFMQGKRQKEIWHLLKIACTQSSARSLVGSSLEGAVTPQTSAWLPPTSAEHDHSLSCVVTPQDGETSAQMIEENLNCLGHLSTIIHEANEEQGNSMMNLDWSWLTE

[7] = target: T3, Inhibitor of nuclear factor kappa-B kinase subunit alpha (Homo sapiens); conditions: at 10 µM
[8] = target: T4, Inhibitor of nuclear factor kappa-B kinase subunit beta (Homo sapiens) (UniProt O14920); conditions: at 1 µM
T4 sequence (whole entry): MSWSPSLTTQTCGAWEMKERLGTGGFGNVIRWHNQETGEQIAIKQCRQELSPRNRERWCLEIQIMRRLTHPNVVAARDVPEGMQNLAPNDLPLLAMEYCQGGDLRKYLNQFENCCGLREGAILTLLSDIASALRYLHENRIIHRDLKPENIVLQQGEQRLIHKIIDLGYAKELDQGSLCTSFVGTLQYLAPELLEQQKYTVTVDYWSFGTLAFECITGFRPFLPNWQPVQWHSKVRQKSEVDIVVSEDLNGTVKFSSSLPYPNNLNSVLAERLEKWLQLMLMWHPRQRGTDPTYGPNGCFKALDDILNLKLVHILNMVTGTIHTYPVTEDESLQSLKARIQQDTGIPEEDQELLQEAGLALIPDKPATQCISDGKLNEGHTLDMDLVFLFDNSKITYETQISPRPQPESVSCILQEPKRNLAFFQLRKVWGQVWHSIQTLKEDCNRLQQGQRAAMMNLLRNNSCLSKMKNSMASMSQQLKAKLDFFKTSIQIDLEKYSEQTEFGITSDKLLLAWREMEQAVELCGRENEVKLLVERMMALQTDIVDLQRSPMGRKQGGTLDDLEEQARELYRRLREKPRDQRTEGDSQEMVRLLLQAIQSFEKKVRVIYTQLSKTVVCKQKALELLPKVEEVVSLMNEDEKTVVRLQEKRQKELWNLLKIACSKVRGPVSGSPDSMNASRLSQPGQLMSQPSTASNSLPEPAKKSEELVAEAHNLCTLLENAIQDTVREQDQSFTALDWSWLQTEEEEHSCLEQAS

[9] = target: T4, Inhibitor of nuclear factor kappa-B kinase subunit beta (Homo sapiens); conditions: at 10 µM
[10] = target: Insulin receptor (Homo sapiens) (UniProt P06213); conditions: at 1 µM
Insulin receptor (Homo sapiens), sequence (P06213 28-758 limits assumed): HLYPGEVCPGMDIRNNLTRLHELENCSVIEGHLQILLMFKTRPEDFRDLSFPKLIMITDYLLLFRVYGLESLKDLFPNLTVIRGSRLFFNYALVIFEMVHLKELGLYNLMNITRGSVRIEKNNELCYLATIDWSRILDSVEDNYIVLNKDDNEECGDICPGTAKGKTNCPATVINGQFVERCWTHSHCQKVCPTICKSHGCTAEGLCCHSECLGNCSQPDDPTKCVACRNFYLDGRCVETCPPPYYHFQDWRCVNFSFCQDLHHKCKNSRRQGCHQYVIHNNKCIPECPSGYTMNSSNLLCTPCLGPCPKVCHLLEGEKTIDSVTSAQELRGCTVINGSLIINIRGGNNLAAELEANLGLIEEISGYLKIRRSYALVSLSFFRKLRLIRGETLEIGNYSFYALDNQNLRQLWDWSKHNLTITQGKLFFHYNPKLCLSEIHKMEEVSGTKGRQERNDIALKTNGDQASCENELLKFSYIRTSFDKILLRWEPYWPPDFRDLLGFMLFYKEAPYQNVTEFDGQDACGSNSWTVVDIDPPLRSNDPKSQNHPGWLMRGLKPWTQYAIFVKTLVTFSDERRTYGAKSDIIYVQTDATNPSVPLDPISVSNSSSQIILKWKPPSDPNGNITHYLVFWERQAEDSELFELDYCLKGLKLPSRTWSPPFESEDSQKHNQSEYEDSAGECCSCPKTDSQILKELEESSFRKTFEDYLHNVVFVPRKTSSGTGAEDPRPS
Insulin receptor (Homo sapiens), sequence (P06213 763-1382 limits assumed): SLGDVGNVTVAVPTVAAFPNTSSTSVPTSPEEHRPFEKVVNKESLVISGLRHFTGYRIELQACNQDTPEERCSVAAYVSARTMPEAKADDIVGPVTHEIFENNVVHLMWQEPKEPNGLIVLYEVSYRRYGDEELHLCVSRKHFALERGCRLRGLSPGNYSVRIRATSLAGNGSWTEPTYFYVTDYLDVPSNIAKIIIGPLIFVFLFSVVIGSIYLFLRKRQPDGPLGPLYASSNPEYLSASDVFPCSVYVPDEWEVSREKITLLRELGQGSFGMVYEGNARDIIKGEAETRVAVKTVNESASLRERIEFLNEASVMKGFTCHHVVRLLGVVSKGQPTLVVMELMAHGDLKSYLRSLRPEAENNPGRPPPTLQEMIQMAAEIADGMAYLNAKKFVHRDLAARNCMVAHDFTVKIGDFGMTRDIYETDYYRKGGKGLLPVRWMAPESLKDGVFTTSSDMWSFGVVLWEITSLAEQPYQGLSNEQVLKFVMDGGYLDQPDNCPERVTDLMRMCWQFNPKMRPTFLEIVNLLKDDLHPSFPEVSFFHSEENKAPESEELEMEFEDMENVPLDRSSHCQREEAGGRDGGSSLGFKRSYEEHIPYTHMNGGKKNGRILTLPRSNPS

Insulin-like growth factor 1 receptor (Homo sapiens), sequence (P08069 31-736 limits assumed): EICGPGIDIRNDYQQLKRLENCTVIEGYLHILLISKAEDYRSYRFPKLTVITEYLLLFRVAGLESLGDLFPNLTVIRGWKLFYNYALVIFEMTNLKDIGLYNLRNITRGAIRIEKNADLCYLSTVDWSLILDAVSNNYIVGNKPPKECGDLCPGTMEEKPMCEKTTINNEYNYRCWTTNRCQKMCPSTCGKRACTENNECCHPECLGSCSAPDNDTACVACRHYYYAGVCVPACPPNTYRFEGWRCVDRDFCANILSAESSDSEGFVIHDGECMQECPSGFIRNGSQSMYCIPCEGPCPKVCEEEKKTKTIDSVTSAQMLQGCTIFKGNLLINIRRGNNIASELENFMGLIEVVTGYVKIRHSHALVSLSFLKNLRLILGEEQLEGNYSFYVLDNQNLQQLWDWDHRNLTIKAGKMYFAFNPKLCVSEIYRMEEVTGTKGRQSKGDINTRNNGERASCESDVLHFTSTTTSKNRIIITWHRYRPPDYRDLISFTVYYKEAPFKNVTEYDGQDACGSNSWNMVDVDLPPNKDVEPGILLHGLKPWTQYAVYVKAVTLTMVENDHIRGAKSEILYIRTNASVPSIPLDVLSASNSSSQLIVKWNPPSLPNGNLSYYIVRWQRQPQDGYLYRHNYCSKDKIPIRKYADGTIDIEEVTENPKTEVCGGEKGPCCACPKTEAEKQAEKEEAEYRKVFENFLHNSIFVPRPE
Insulin-like growth factor 1 receptor (Homo sapiens), sequence (P08069 741-1367 limits assumed): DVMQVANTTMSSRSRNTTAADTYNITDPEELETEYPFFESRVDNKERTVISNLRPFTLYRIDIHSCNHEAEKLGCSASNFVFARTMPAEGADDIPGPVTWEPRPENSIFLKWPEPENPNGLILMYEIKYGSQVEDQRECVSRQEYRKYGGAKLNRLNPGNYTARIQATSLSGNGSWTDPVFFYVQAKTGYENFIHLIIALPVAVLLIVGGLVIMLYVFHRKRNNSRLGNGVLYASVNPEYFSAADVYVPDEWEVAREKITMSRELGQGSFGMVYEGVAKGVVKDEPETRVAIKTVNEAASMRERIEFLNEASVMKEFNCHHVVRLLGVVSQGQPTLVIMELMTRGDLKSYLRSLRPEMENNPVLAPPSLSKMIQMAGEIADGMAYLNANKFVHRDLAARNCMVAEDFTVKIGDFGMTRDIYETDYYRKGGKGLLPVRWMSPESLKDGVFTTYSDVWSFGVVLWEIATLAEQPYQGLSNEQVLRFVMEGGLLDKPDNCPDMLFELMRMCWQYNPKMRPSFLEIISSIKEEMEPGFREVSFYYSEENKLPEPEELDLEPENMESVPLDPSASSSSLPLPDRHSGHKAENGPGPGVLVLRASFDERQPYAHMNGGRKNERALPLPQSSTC

Compound: O=C1c2ccccc2-[n+]2ccc3c([nH]c4ccccc43)c21
- residual activity [1]: 53%
- residual activity [2]: 81%
- residual activity [3]: 78%
- residual activity [4]: 86%
- residual activity [5]: 92%
- residual activity [6]: 108%
- residual activity [7]: 108%
- residual activity [8]: 113%
- residual activity [9]: 97%
- residual activity [10]: 84%
